High-throughput results: PubChem BioAssay, National Center for Advancing Translational Sciences (NCATS)
POLI inh: blocks human DNA polymerase iota activity. Q9UNA4. Pol iota fluorescent replication assay, 10 min. Potency, µM (series often up to 115 µM), actives largely listed as inhibitors. hit rate 1% among 390,000. AID 588590
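Fluorescent replication assay read twice, at 0 min and 10 min after adding 50 nM (final) substrate. Enzyme (10 nM) and compounds were first incubated 15 min at room temperature; enzyme-free buffer wells were negative controls.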
Pol beta inh: DNA polymerase beta (human) inhibition | hit rate 1.3% among 340,000 | P06746 | Pol beta primer extension/strand displacement, fluorescence kinetic | Potency, µM (series often up to 114 µM), hits mostly inhibitors | AID 485314
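Homogeneous kinetic assay of primer extension and strand displacement by 10 nM Pol beta, preincubated 15 min at room temperature with compound before 50 nM substrate (final) was added. Read at 0 and 10 min; four-parameter Hill fit.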
TDP1 inh: inhibitors of human tyrosyl-DNA phosphodiesterase TDP1; Q9NUW8; recombinant TDP1, AlphaScreen DNA substrate cleavage; Potency, µM (highest dose often 130 µM), actives largely listed as inhibitors; hit rate 0.28% among 350,000; also: nearly all actives have a fitted effect of over 40% in size
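E. coli-derived human Tdp1, 1 nM final. Cpd preinc 15 min RT; substrate 15 nM final, 5 min RT; AS bead mix 10 ug/ml final, 10 min RT. Signal loss = tyrosine-FITC cleavage. No-enzyme wells = max signal.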
Pol eta inh-1: DNA polymerase eta (human) inhibition | Q9Y253 | recombinant Pol eta, fluorescent DNA replication assay | Potency, µM (titrated, usually from 114 µM), hits mostly inhibitors | hit rate 1.2% among 390,000
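Pol eta (10 nM) was preincubated with compounds for 15 min at room temperature, after which fluorescent replication substrate (50 nM final) was added to start the reaction. Fluorescence was read kinetically at 0 and 10 min.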
FEN1 inhibitor: inhibitors of human flap endonuclease 1; AID 588795; P39748; Recombinant FEN1 flap cleavage, fluorescence, 15 min; Potency, µM (top dose mostly 114 µM), most hits filed as inhibitors; hit rate 0.35% among 390,000; also: nearly all actives have a fitted effect of over 65% in size
Target sequence (P39748 whole entry, looked up): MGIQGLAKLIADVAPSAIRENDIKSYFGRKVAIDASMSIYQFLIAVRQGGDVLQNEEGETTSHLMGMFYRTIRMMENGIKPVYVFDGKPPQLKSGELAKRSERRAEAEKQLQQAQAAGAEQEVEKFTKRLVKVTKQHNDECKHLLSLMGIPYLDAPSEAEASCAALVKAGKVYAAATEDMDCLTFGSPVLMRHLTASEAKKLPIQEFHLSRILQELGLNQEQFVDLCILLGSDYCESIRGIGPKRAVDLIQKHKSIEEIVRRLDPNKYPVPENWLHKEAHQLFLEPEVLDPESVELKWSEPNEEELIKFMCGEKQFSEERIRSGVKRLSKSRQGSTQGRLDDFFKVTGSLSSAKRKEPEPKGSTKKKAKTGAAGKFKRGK
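Compounds are tested as a concentration series against 10 nM FEN1; after a 15 min room-temperature preincubation, 50 nM substrate starts cleavage, with plate reads at 0 and 15 min. Normalized responses are fitted by a Hill equation.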
Pol kappa inh-1: inhibitors of human DNA polymerase kappa; purified Pol kappa, fluorescent DNA synthesis assay, 10 min; hit rate 0.53% among 400,000; AID 588579; Q9UBT6; Potency, µM (highest dose often 107 µM), most hits filed as inhibitors
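First, compounds were pin-transferred onto 10 nM Pol kappa. After 15 min at room temperature, substrate was added to 50 nM final. Fluorescence was then measured kinetically at 0 and 10 min.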
PGK validate: validation of Trypanosoma brucei phosphoglycerate kinase inhibitors | shares compounds with Pol kappa inh-1 | TbPGK coupled GAPDH assay, Kinase-Glo luminescence | Potency, µM (highest dose often 57.5 µM), most hits filed as inhibitors | hit rate 79% among 500 | AID 686980; also: nearly all actives have a fitted effect of over 65% in size
Pol iota confirm: Inhibitors of human DNA polymerase iota, confirmation; shares compounds with Pol kappa inh-1; Pol iota primer extension, TAMRA/BHQ fluorescence; Potency, µM, most hits filed as inhibitors; hit rate 77% among 1,500
GALK confirm: confirmation of human galactokinase (GALK) inhibitors; shares compounds with Pol eta inh-1; purified GALK, Kinase-Glo ATP depletion luminescence; Potency, µM (doses to about 115 µM), actives largely listed as inhibitors; hit rate 70% among 150
Redox cycling: redox cycling activity in phenol red-HRP assay; shares compounds with Pol eta inh-1; Phenol red-HRP H2O2 redox cycling, absorbance 600 nm; Potency, µM (highest dose often 115 µM), actives largely listed as inhibitors; hit rate 40% among 150; AID 2035
HEK293 viability: HEK-293 cytotoxicity, GALK inhibitor secondary. shares compounds with Pol eta inh-1. HEK-293 viability, ATP luminescence (CellTiter-Glo), 24/48 h. Potency, µM (top dose mostly 46.1 µM), most hits filed as inhibitors. hit rate 10% among 170
Pol kappa inh-2: Pol kappa (human) inhibition, cherry-pick confirmation | shares compounds with Pol eta inh-1 | purified Pol-kappa, fluorescent strand-displacement substrate | Potency, µM, most hits filed as inhibitors | hit rate 76% among 920
Pol eta inh-2: confirmation of human DNA polymerase eta inhibitors | shares compounds with Pol eta inh-1 | Pol eta primer extension, TAMRA/BHQ fluorescence, 10 min | hit rate 64% among 2,600 | Potency, µM, usual class: inhibitors
Large screens that a line does not name were inactive (follow-up assays come after a bar, where shown). Shown are actives, neighbours in structure and some others; about 2.4% of the full set was active somewhere. Calls follow the shape of the dose curve; as a rule, active = well fitted curve in the direction sought with a large enough effect; inconclusive = small, poorly fitted or top-dose-only effect, or another doubt; inactive = no such curve, though single readings can be large; an effect the other way counts as inactive or inconclusive.

O=C(C[n+]1ccncc1)c1cccc([N+](=O)[O-])c1	none (no result: Pol beta inh, TDP1 inh, Pol eta inh-1)
CN(C)c1ccc(-c2ccc3c(=O)c4ccccc4n(C)c3c2)cn1	POLI inh inconclusive, Pol beta inh inconclusive, Pol eta inh-1 20µM (no result: TDP1 inh) | Pol iota confirm inconclusive | Pol eta inh-2 inconclusive
CC(=O)NC1=NC(=O)/C(=C/c2cc(C)n(-c3cccc(C(=O)O)c3)c2C)S1	POLI inh 14µM, Pol beta inh 6.3µM, TDP1 inh 3.5µM, Pol eta inh-1 4µM, FEN1 inhibitor 50µM, Pol kappa inh-1 40µM | PGK validate 6.5µM | Pol iota confirm 9.5 | Pol kappa inh-2 8.4 | Pol eta inh-2 11
Cc1ccccc1NC(=O)CSc1ccsc1[N+](=O)[O-]	POLI inh 11µM, Pol beta inh 20µM, Pol eta inh-1 2.8µM, FEN1 inhibitor inconclusive, Pol kappa inh-1 35µM (no result: TDP1 inh) | Pol iota confirm 19 | Pol eta inh-2 17
Cc1ccc(S(=O)(=O)/N=C2\C=C(Nc3cccc(C(=O)O)c3)C(=O)c3ccccc32)cc1	POLI inh 4µM, Pol beta inh inconclusive, Pol eta inh-1 32µM, FEN1 inhibitor inconclusive | Pol iota confirm 75 | Pol eta inh-2 48
CCCCN(C(=O)c1cccc(-n2cccc2)c1)c1c(N)n(CCC)c(=O)[nH]c1=O	POLI inh 14µM, TDP1 inh 50µM, Pol eta inh-1 16µM, Pol kappa inh-1 inconclusive (no result: Pol beta inh) | Pol iota confirm 30 | Pol eta inh-2 38
Cc1cc(S(=O)(=O)N2CCOCC2)ccc1OCC(=O)NCc1ccco1	none
O=C(O)c1ccc(-n2cccc2/C=C2/NC(=O)N(c3ccccc3)C2=O)cc1	POLI inh 3.2µM, Pol beta inh inconclusive, Pol eta inh-1 2.8µM, FEN1 inhibitor inconclusive, Pol kappa inh-1 22µM (no result: TDP1 inh) | PGK validate 5.8µM | Pol iota confirm 3.4 | Pol eta inh-2 5.4
Cc1[nH]n(C(N)=S)c(=O)c1N=Nc1cccc([N+](=O)[O-])c1C	none
C[C@@H]1[C@H](c2ccccc2)OCCS(=O)(=O)N1Cc1cccc(C(F)(F)F)c1	none (no result: Pol beta inh, TDP1 inh, Pol eta inh-1)
COc1ccccc1-c1nc(N2CCOCC2)c2ccccc2n1	none (no result: POLI inh, Pol beta inh, TDP1 inh, Pol eta inh-1, FEN1 inhibitor)
COc1ccc2c(c1)c(=O)c(C(=O)c1ccc(Cl)cc1)cn2CC(=O)Nc1ccc2c(c1)OCCO2	none
O=C1C=CC(n2cc(F)c(=O)[nH]c2=O)O1 (stereo not given)	Pol eta inh-1 20µM (no result: POLI inh, Pol beta inh, TDP1 inh, FEN1 inhibitor, Pol kappa inh-1) | PGK validate 18µM | Pol eta inh-2 inconclusive
CCOc1ccc(-c2nc(SCC(=O)Nc3ccc(C)c(C)c3)n3[nH]c(=O)cc3n2)cc1	POLI inh inconclusive, Pol beta inh 3.2µM, Pol eta inh-1 50µM, FEN1 inhibitor inconclusive | PGK validate 16µM | Pol iota confirm 27 | Pol eta inh-2 85
Cc1c(C(=O)O)sc2nc(/C=C/c3ccccc3OC(F)F)[nH]c(=O)c12	POLI inh inconclusive, Pol beta inh 40µM, TDP1 inh 71µM, Pol eta inh-1 inconclusive, FEN1 inhibitor inconclusive | Pol iota confirm 75 | Pol eta inh-2 inconclusive
